# Measurements reported in PubChem BioAssay (NCI).
# About 83,000 compounds went through this panel and 20% of them were active in at least one assay; those are over-represented in the sample as a whole.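 Interpretation: 100, growth as untreated; towards 0, rising growth inhibition; 0, no net growth; 0 to -100, cell death. Compounds scoring below 10 were considered active.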 Values without a mark were called inactive. Active and inactive are the calls of the source.
# Assays:
# Assay in all cases: NCI-60 one-dose screen, 48 h (100 = growth as untreated, 0 = no growth, -100 = all killed)
# Conditions in all cases: 10 µM unless noted
# NCI-H23 lung = tested on: NCI-H23 lung
# NCI-H226 lung = tested on: NCI-H226 lung
# NCI-H322M lung = tested on: NCI-H322M lung
# HOP-62 NSCLC = tested on: HOP-62 NSCLC
# NCI-H460 lung = tested on: NCI-H460 lung
# HOP-92 NSCLC = tested on: HOP-92 NSCLC
# NCI-H522 lung = tested on: NCI-H522 lung
# A549/ATCC NSCLC = tested on: A549/ATCC NSCLC
# 786-0 renal = tested on: 786-0 renal
# COLO 205 colon = tested on: COLO 205 colon
Compound,growth (NCI-H23 lung),growth (NCI-H226 lung),growth (NCI-H322M lung),growth (HOP-62 NSCLC),growth (NCI-H460 lung),growth (HOP-92 NSCLC),growth (NCI-H522 lung),growth (A549/ATCC NSCLC),growth (786-0 renal),growth (COLO 205 colon)
NC(=S)N/N=C(/CCN1CCCC1)CC(C1=C(O)C2=CCCCC2OC1=O)c1ccccc1 (stereo not given),72.8%,85.7%,85.7%,79.1%,101%,68.3%,80.1%,99.4%,105%,102%
COc1ccc(Nc2nn3c(-c4ccccc4)cc(-c4ccccc4)nc3c2C(N)=O)c(OC)c1,33.5%,46.4%,61.4%,47.3%,20.3%,70.9%,34.8%,24%,67.6%,53.2%
COC(=O)c1cccc2c1N(C)c1c(cccc1C(=O)OC)CC2,104%,112%,111%,107%,117%,96.4%,96.1%,112%,108%,102%
COc1ccc(-c2cc(-c3ccccc3)nc(SCCCC(=O)NO)n2)cc1OC,-2.44% (active),10.4%,17.1%,5.03% (active),1.88% (active),-10.6% (active),-22.8% (active),-17.1% (active),0.761% (active),23.7%
CCCCCCCCN(CCCCCCCC)CCCCCCNc1cc(OC)cc2cccnc12,55.6%,100%,88.5%,96.7%,92.8%,62.6%,92.1%,105%,93.7%,33.3%
O=c1ccn(C2CC(O)C(O)C(CO)O2)c(=O)[nH]1 (stereo not given),110%,142%,131%,107%,124%,121%,148%,118%,109%,113%
COc1ccc(NC(=O)c2cc(OC)c(OC)c(OC)c2)cc1O,52.2%,99.9%,68.2%,35.1%,17.2%,37.4%,-41% (active),48.6%,38.5%,40.4%
c1cc(C2=N[C@@H]3c4ccccc4C[C@@H]3O2)nc(C2=N[C@@H]3c4ccccc4C[C@@H]3O2)c1,98.1%,101%,107%,100%,109%,101%,93.1%,104%,98.8%,106%
O=S1(=O)CCC(N(/N=C/c2ccco2)c2ccccc2)C1 (stereo not given),102%,104%,102%,104%,107%,96.5%,95.5%,97.9%,103%,117%
CC1(c2ccc(Cl)cc2)OC(=O)CC(=O)O1,95.9%,104%,109%,102%,110%,103%,90.1%,99.1%,111%,109%
COc1cc(-c2nc(-c3nc4ccc(Cl)cc4[nH]3)cc3c2[nH]c2ccccc23)cc(OC)c1OC,71.5%,73.2%,82.9%,83.7%,73.8%,51.8%,39.7%,59.2%,81%,84.6%
COc1ccc(-c2c(-c3cc(OC)c4c(c3)OCO4)noc2N)cc1,40.6%,22.8%,51.1%,10.3%,4.43% (active),35.4%,4.5% (active),13.3%,14.5%,-88.9% (active)
O=c1[nH]c(Nc2ccc(S(=O)(=O)O)cc2)nc2nc(Nc3ccc(NC(=S)Nc4ccccc4)cc3)nc(-c3ccc(O)cc3O)c12,102%,88.6%,125%,109%,105%,102%,91.9%,110%,104%,119%
Cc1ccc(NS(=O)(=O)c2cc(C)ccc2C)cc1,59.2%,79.1%,88.7%,49.3%,14.4%,39.6%,11.5%,33.5%,61%,32.8%
Cc1ccc(S(=O)(=O)NCCNc2nccc(-c3c(-c4ccc(O)cc4)nc4sccn34)n2)cc1,95.1%,98.8%,110%,113%,106%,101%,84%,94.1%,97.3%,104%
Cc1ccc2nc(-c3cc4c([nH]c5ccccc54)c(-c4ccc(F)c(F)c4)n3)[nH]c2c1,84.1%,97.7%,103%,79.8%,83%,99%,65.7%,79%,99.6%,88%
Cc1nc2ncccc2nc1Nc1ccc(S(=O)(=O)Nc2ccccn2)cc1,90.6%,94.5%,96.1%,97%,106%,54.3%,81.6%,101%,94.9%,98.5%
CCCCCCN1CSC(=S)N(CCCCCC)C1,83.6%,92.3%,115%,104%,100%,81.5%,101%,101%,99.4%,106%
COc1cc([N+](=O)[O-])c2ncccc2c1O,-9.28% (active),5.16% (active),2.58% (active),5.92% (active),2.09% (active),79.4%,42.5%,-16.5% (active),108%,-67.8% (active)
CCN(CC)CCC(CNc1ccnc2cc(Cl)ccc12)c1ccccc1 (stereo not given),80.3%,63%,93.7%,78.4%,67.7%,21.1%,18%,70.4%,69.8%,-39% (active)
CCN(CC)c1ccc(/C=C2\Oc3ccc(O)c(I)c3C2=O)cc1,67.5%,88.8%,96.9%,77.8%,25.5%,81.9%,22.6%,46%,73.6%,64.3%
Clc1cccc(-c2cc(-c3ccc4c(c3)OCCO4)[nH]n2)c1,40% [25 µM],34.8% [25 µM],37.2% [25 µM],26.6% [25 µM],12.1% [25 µM],55.4% [25 µM],0.794% [25 µM] (active),41.2% [25 µM],56.8% [25 µM],11.9% [25 µM]
CC(=O)Nc1nc(N)nc(NC(C)=O)c1N=O,95.3%,105%,140%,106%,123%,108%,101%,107%,106%,116%
C1=Cc2ccccc2N(c2nnc(-c3ccccc3)o2)c2ccccc21,103%,81.7%,92.2%,99.5%,49.8%,84.7%,92.8%,92.6%,100%,91.3%
COc1cc(C2CC(c3ccc4c(c3)OCO4)=NN2C=O)cc(OC)c1OC (stereo not given),59.9%,58.3%,14.1%,36.7%,15.3%,74.6%,-3.85% (active),46.2%,37.4%,12.6%
CN(C)c1cccc2c(S(=O)(=O)/N=C(\N)Nc3nc4ccccc4s3)cccc12,66.6%,69.8%,83.4%,40.6%,30.3%,60.2%,30.1%,52.3%,77.6%,85.6%
COc1ccc(-c2nc(SCCC(C)C)nc(Nc3ccc(F)c(Cl)c3)c2C#N)cc1,90.2%,65.8%,63.2%,88.7%,24.1%,101%,84.5%,58.9%,45.4%,70.8%
